{"source": "the supplement of paper PMC13380429", "note": "A number with no mark means an inactive call."}
{"system": "Vero E6 infected with SARS-CoV-2", "assay": "inhibition of SARS-CoV-2 cytopathic effect; higher = more antiviral protection, active = above 15", "conditions": "833.33 nM; 48 h"}
{"smiles": "C#C[C@]1(O)CC[C@H]2[C@@H]3CCc4cc(OC5CCCC5)ccc4[C@H]3CC[C@@]21C", "note": "[quinestrol]", "inhibition of SARS-CoV-2 cytopathic effect": "0.63%"}
{"smiles": "COc1ccccc1OC(=O)C(C)c1ccc(CC(C)C)cc1", "note": "(stereo not drawn) [metoxibutropate]", "inhibition of SARS-CoV-2 cytopathic effect": "-1.98%"}
{"smiles": "CC[C@]1(O)C[C@@H]2CN(CCc3c([nH]c4ccccc34)[C@@](C(=O)OC)(c3cc4c(cc3OC)N(C)[C@H]3[C@@](O)(C(N)=O)[C@H](O)[C@]5(CC)C=CCN6CC[C@]43[C@@H]65)C2)C1", "note": "[vindesine]", "inhibition of SARS-CoV-2 cytopathic effect": "0.62%"}
{"smiles": "CNC(=O)[C@H](Cc1c[nH]c2ccccc12)NC(=O)[C@@H](CC(=O)NO)CC(C)C", "note": "[ilomastat]", "inhibition of SARS-CoV-2 cytopathic effect": "2.15%"}
{"smiles": "N#CC1(c2ccc(NC(=O)c3cccnc3NCc3ccncc3)cc2)CCCC1", "note": "[apatinib]", "inhibition of SARS-CoV-2 cytopathic effect": "0.23%"}
{"smiles": "CN1[C@@H]2CC[C@H]1C[C@@H](OC(=O)C(CO)c1ccccc1)C2", "note": "(stereo partly drawn)", "inhibition of SARS-CoV-2 cytopathic effect": "0.7%"}
{"smiles": "Cc1cccc(/C=N/Nc2cc(N3CCOCC3)n3nc(-c4ccncc4)cc3n2)c1", "inhibition of SARS-CoV-2 cytopathic effect": "19% (active)"}
{"smiles": "OC[C@H]1O[C@H](O[C@]2(CCl)O[C@H](CCl)[C@@H](O)[C@@H]2O)[C@H](O)[C@@H](O)[C@H]1Cl", "note": "[sucralose]", "inhibition of SARS-CoV-2 cytopathic effect": "-0.54%"}
{"smiles": "O=C(/C=C/c1ccc(O)c(O)c1)O[C@H](Cc1ccc(O)c(O)c1)C(=O)O", "note": "[rosmarinic-acid]", "inhibition of SARS-CoV-2 cytopathic effect": "3.06%"}
{"smiles": "Clc1cccc(C(c2ccc3[nH]cnc3c2)n2ccnc2)c1", "note": "(stereo not drawn) [liarozole]", "inhibition of SARS-CoV-2 cytopathic effect": "1.7%"}
{"smiles": "CN(C)CCCCSC(=N)N", "inhibition of SARS-CoV-2 cytopathic effect": "1.23%"}
{"smiles": "COc1cc2c(Nc3ccc(Cl)c(Cl)c3F)ncnc2cc1OC[C@@H]1C[C@@H]2CN(C)C[C@@H]2C1", "inhibition of SARS-CoV-2 cytopathic effect": "-14.7%"}
{"smiles": "CCCCCCCCCCCCCC(=O)OC(C)C", "note": "[isopropyl-myristate]", "inhibition of SARS-CoV-2 cytopathic effect": "1.1%"}
{"smiles": "N#Cc1c(N)nc(SCc2ncc[nH]2)c(C#N)c1-c1ccc(O)cc1", "inhibition of SARS-CoV-2 cytopathic effect": "-3.13%"}
{"smiles": "CN(C)C(=O)Oc1cccc([N+](C)(C)C)c1", "note": "[neostigmine]", "inhibition of SARS-CoV-2 cytopathic effect": "-1.4%"}
{"smiles": "COC(=O)c1c(C)[nH]c(C)c1C(=O)c1ccccc1Cc1ccccc1", "inhibition of SARS-CoV-2 cytopathic effect": "-3.62%"}
{"smiles": "NC(=O)c1ccc([N+](=O)[O-])cc1Cl", "note": "[aklomide]", "inhibition of SARS-CoV-2 cytopathic effect": "1.45%"}
{"smiles": "O=C(Nc1cc(Cl)cc(Cl)c1O)c1c(O)c(Cl)cc(Cl)c1Cl", "note": "[oxyclozanide]", "inhibition of SARS-CoV-2 cytopathic effect": "-1.33%"}
{"smiles": "CCCNC(C)(C)COC(=O)c1ccccc1", "note": "[meprylcaine]", "inhibition of SARS-CoV-2 cytopathic effect": "-1.75%"}
{"smiles": "Cc1noc(NS(=O)(=O)c2ccc(N)cc2)c1C", "note": "[sulfafurazole]", "inhibition of SARS-CoV-2 cytopathic effect": "-1.49%"}
{"smiles": "[O-][n+]1cccc(CO)c1", "note": "[mepiroxol]", "inhibition of SARS-CoV-2 cytopathic effect": "-0.59%"}
{"smiles": "Cc1ccccc1N1CCN(CCc2nnc3n2CCCC3)CC1", "note": "[dapiprazole]", "inhibition of SARS-CoV-2 cytopathic effect": "-0.37%"}
{"smiles": "Cn1c(=O)n(-c2ccc(C(C)(C)C#N)cc2)c2c3cc(-c4cnc5ccccc5c4)ccc3ncc21", "inhibition of SARS-CoV-2 cytopathic effect": "-5.08%"}
{"smiles": "C[N+](C)(C)CCCCCC[N+](C)(C)C", "note": "[hexamethonium]", "inhibition of SARS-CoV-2 cytopathic effect": "-0.93%"}
{"smiles": "COc1cc(O)c2c(c1)C(=O)c1cc(C)cc(O)c1C2=O", "note": "[rheochrysidin]", "inhibition of SARS-CoV-2 cytopathic effect": "-0.52%"}
{"smiles": "CC(=O)c1ccc(NS(C)(=O)=O)c(Oc2ccc(F)cc2F)c1", "inhibition of SARS-CoV-2 cytopathic effect": "1.88%"}
{"smiles": "Cc1cc(-c2nc(C(=O)Nc3cn(C4CCOCC4)nc3C(N)=O)co2)ccn1", "inhibition of SARS-CoV-2 cytopathic effect": "-4.01%"}
{"smiles": "CC(C)C[C@@H](C(=O)N[C@H](C(=O)OC1CCCC1)c1ccccc1)[C@H](O)C(=O)NO", "note": "[tosedostat]", "inhibition of SARS-CoV-2 cytopathic effect": "3.93%"}
{"smiles": "C[C@H](CCC(=O)O)[C@H]1CC[C@H]2[C@@H]3CC[C@@H]4C[C@H](O)CC[C@]4(C)[C@H]3C[C@H](O)[C@]12C", "note": "[deoxycholic-acid]", "inhibition of SARS-CoV-2 cytopathic effect": "-1.15%"}
{"smiles": "C[C@H](c1ccc2ccc(OC3CCC(C(F)(F)F)CC3)c(C(F)(F)F)c2c1)N1C2CCC1CC(C(=O)O)C2", "note": "(stereo partly drawn) [autotaxin-modulator-1]", "inhibition of SARS-CoV-2 cytopathic effect": "0.12%"}
{"smiles": "c1ccc2c(CC3=NCCN3)cccc2c1", "note": "[naphazoline]", "inhibition of SARS-CoV-2 cytopathic effect": "2.24%"}
{"smiles": "COC(=O)c1ccc(O)cc1", "note": "[methylparaben]", "inhibition of SARS-CoV-2 cytopathic effect": "1.99%"}
{"smiles": "CC[C@H](c1ccc(O)cc1)[C@@H](CC)c1ccc(O)cc1", "note": "[hexestrol]", "inhibition of SARS-CoV-2 cytopathic effect": "-3.14%"}
{"smiles": "Nc1nc(=O)[nH]cc1F", "note": "[flucytosine]", "inhibition of SARS-CoV-2 cytopathic effect": "2.44%"}
{"smiles": "FC(F)(F)c1ccc(CNc2ccc(Cc3c[nH]c4ncc(Cl)cc34)cn2)cn1", "note": "[pexidartinib]", "inhibition of SARS-CoV-2 cytopathic effect": "0.96%"}
{"smiles": "CNC(=O)c1cc2c(cn1)[nH]c1ccccc12", "inhibition of SARS-CoV-2 cytopathic effect": "-0.08%"}
{"smiles": "O=C(Nc1ccc([N+](=O)[O-])cc1Cl)c1cc(Cl)ccc1O", "note": "[niclosamide]", "inhibition of SARS-CoV-2 cytopathic effect": "11.4%"}
{"smiles": "CS(=O)(=O)c1cc(F)cc2c3c(n(Cc4ccc(Cl)cc4)c12)[C@@H](CC(=O)O)CC3", "note": "[laropiprant]", "inhibition of SARS-CoV-2 cytopathic effect": "1.31%"}
